Assay [1] in a line: qHTS assay to identify small molecule antagonists of the thyroid receptor (TR) signaling pathway (AID 743065). Also: nearly all actives have a fitted effect of over 55% in size. Summed up: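 GH3.TRE-Luc rat pituitary cells (two TREs driving luciferase) were dosed with compound, then stimulated with 1 nM T3 (final) for 23.5 h at 37 C. ONE-Glo luminescence was the read-out, with CellTiter-Fluor fluorescence as the cytotoxicity counter-screen.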
For orientation: qHTS replaces the single test concentration by a dilution series.

For assay [2], the system named is thyroid hormone receptor (rat, GH3 cells). Description: qHTS assay to identify small molecule agonists of the thyroid receptor (TR) signaling pathway (AID 743066; calls by dose curve).
In assay [3] the target is Estrogen receptor (Homo sapiens) (UniProt P03372). Description: qHTS assay to identify small molecule antagonists of the estrogen receptor alpha (ER-alpha) signaling pathway (AID 743069; active = well fitted curve in the direction sought with a large enough effect in the signal ratio in the repeat runs, not every such curve was filed as active; the % refers to the signal ratio). Summed up: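 Reporter cells (ER-alpha-bla, HEK293 background) are conditioned overnight in stripped-serum medium (2% charcoal-stripped FBS). Compound and 17beta-estradiol exposure runs 18 hr at 37C, 5% CO2.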

Assay [4] in a line: qHTS assay to identify small molecule antagonists of the estrogen receptor alpha (ER-alpha) signaling pathway - cell viability counter screen (AID 743074; calls by dose curve;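 also: HEK293 cells carrying ER-alpha-UAS-bla reporter stimulated with 17beta-estradiol; nearly all actives have a fitted effect of over 45% in size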).
Assay [5] concerns the target Estrogen receptor (Homo sapiens) (UniProt P03372). Description: qHTS assay to identify small molecule agonists of the estrogen receptor alpha (ER-alpha) signaling pathway (AID 743075; calls by dose curve;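 also: HEK293 GripTite cells with ER-alpha and UAS-driven beta-lactamase reporter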).
Assay [6] shares this target. Description: qHTS assay to identify small molecule agonists of the estrogen receptor alpha (ER-alpha) signaling pathway using the BG1 cell line (AID 743079). Also: nearly all actives have a fitted effect of over 20% in size. Also: potency is read from the fitted curve at half-maximal effect. Particulars: BG1Luc4E2 cells, ERE-luciferase agonist, 22 h; activation: at 70.3 µM (top of the series) unless noted.
Assay [7] in a line: qHTS assay to identify small molecule antagonists of the estrogen receptor alpha (ER-alpha) signaling pathway using the BG1 cell line (AID 743080; calls by dose curve;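 also: BG1 cells stimulated with 17beta-estradiol alongside compound; nearly all actives have a fitted effect of over 25% in size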). Summed up: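 BG1Luc4E2, endogenous ER-alpha, 4xERE-luc; 5 d charcoal-stripped FBS, phenol red free; 24 h plating; cpd + 17beta-estradiol 21.5 h, 37 C/5% CO2; CellTiter-Fluor viability 30 min, then ONE-Glo luciferase 30 min RT.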
A short description of assay [8]: qHTS assay to identify small molecule antagonists of the estrogen receptor alpha (ER-alpha) signaling pathway using the BG1 cell line - cell viability counter screen (AID 743081).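 Also: compound given together with 17beta-estradiol as the ER stimulus; nearly all actives have a fitted effect of over 45% in size.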
Another assay addresses Aromatase (Homo sapiens) (UniProt P11511). Description: qHTS assay to identify aromatase inhibitors (AID 743083). Also: nearly all actives have a fitted effect of over 55% in size.
The nature of assay [9]: qHTS assay to identify aromatase inhibitors - cell viability counter screen (AID 743084).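 Also: cells stimulated with testosterone during compound exposure; nearly all actives have a fitted effect of over 55% in size.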
Assay [10] concerns the target Aryl hydrocarbon receptor (Homo sapiens) (UniProt P35869). Description: qHTS assay to identify small molecule that activate the aryl hydrocarbon receptor (AhR) signaling pathway (AID 743085).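 Also: HG2L7.5c1 human HepG2 liver cells with stably integrated DRE-driven firefly reporter; nearly all actives have a fitted effect of over 15% in size.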 The gist of the method: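 HepG2 cells (HG2L7.5c1) stably carrying a firefly luciferase reporter driven by 20 dioxin responsive elements were exposed to compound for 24 h at 37C after a 5 h settling period; luminescence rise (ONE-Glo) indicated activation.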

Assay [11] in a line: qHTS assay to identify small molecule that activate the aryl hydrocarbon receptor (AhR) signaling pathway - cell viability counter screen (AID 743086).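 Also: HepG2 liver cells carrying the AhR DRE luciferase reporter; nearly all actives have a fitted effect of over 45% in size.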 Summed up:
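HepG2-AhR-luc (HG2L7.5c1) cells, 4000/well, treated 24 h at 37 C with compound; viability measured as CellTiter-Fluor fluorescence after 30 min in the same wells as the luciferase read.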

Assay [12] concerns the target Peroxisome proliferator-activated receptor gamma (Homo sapiens) (UniProt P37231). Description: qHTS assay to identify small molecule agonists of the peroxisome proliferator-activated receptor gamma (PPARg) signaling pathway (AID 743094; active = well fitted activation curve with a large enough effect in the signal ratio in the repeat runs, not every such curve was filed as active; the % refers to the signal ratio). Summed up:
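GeneBLAzer PPARg UAS-bla HEK293H cells carrying a stably integrated beta-lactamase reporter were pre-incubated 5 h at 37C, then exposed to compounds in DMSO for 17 h at 37C; LiveBLAzer B/G FRET substrate was added for 1 h at room temperature and fluorescence read.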

The target is the same in assay [13]. Description: qHTS assay to identify small molecule antagonists of the peroxisome proliferator-activated receptor gamma (PPARg) signaling pathway (AID 743191; calls by dose curve; also: nearly all actives have a fitted effect of over 30% in size). Summed up:
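GeneBLAzer PPARg UAS-bla HEK293H cells, 5 h post-plating, exposed to compounds 17 h at 37C. LiveBLAzer B/G FRET substrate added for 1 h at room temperature; beta-lactamase reporter read by fluorescence intensity.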

Assay [14] in a line: qHTS assay to identify small molecule antagonists of the peroxisome proliferator-activated receptor gamma (PPARg) signaling pathway - cell viability counter screen (AID 743194). Also: nearly all actives have a fitted effect of over 55% in size. The following applies: Potency: co-treated with 50 nM rosiglitazone unless noted. The gist of the method:
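Cytotoxicity counter screen in PPARg-bla HEK293H cells, same wells as reporter assay. Compounds plus 50 nM rosiglitazone (final) for 17 h at 37 C, then viability read by CellTiter-Glo luminescence.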

Assay [15] can be described thus: qHTS assay for small molecule agonists of the antioxidant response element (ARE) signaling pathway - cell viability counter screen (AID 743203; calls by dose curve; also: nearly all actives have a fitted effect of over 55% in size). Summed up:
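CellSensor ARE-bla HepG2 cells, 2,000 per well, rested 5 hrs at 37C/5% CO2, then exposed to compound in DMSO for 16 hrs; viability read as CellTiter-Glo luminescence after 30 min at room temperature, in the reporter wells.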

The nature of assay [16]: qHTS assay for small molecule activators of the heat shock response signaling pathway - cell viability counter screen (AID 743209). Also: nearly all actives have a fitted effect of over 50% in size. Summed up: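 CellSensor HSE-bla HeLa cells, plated overnight at 37 C/5% CO2, were exposed to compounds in DMSO for 5 h at 37 C. Viability was then read in the same wells by CellTiter-Glo luminescence after 30 min at room temperature.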
Assay [17] is described as follows: qHTS assay for small molecule activators of the heat shock response signaling pathway (AID 743210; active = well fitted activation curve with a large enough effect in the signal ratio in the repeat runs, with a control signal flat, not every such curve was filed as active; the % refers to the signal ratio;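 also: HeLa cells with beta-lactamase reporter driven by heat shock elements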). The gist of the method:
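Quantitative high-throughput format using an engineered HeLa line in which heat shock response elements drive beta-lactamase; after 5 h with compound, cells received a B/G FRET substrate and fluorescence was read.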

A short description of assay [18]: qHTS assay to identify small molecule agonists of the peroxisome proliferator-activated receptor delta (PPARd) signaling pathway - cell viability counter screen (AID 743211). Also: nearly all actives have a fitted effect of over 55% in size. Summed up:
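PPARd-bla HEK293H cells (UAS-beta-lactamase reporter) were treated with compounds for 17 h at 37 C. Viability was then read in the same wells by CellTiter-Glo luminescence after 30 min at room temperature.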

Assay [19] can be described thus: qHTS assay for small molecule agonists of the antioxidant response element (ARE) signaling pathway (AID 743202; active = well fitted activation curve with a large enough effect in the signal ratio in the repeat runs, not every such curve was filed as active; the % refers to the signal ratio). Summed up:
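Agonist mode reporter screen: HepG2 cells with ARE-controlled beta-lactamase are incubated with test compounds for 16 h at 37 C, and beta-lactamase activity is measured as fluorescence of cleaved B/G FRET substrate.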

Values joined by “and” are separate entries in the source; they are usually repeats but may differ in a detail not shown here. Equal values may be shown once. Inconclusive results are not listed. Where a structure was tested more than once in an assay, its records may differ in their call. Active and inactive are the calls of the source. Unless noted, calls follow the shape of the dose curve; as a rule, active = well fitted curve in the direction sought with a large enough effect in the repeat runs; inconclusive = weak or mixed curves; inactive = no such curve, though single readings can be large; an effect the other way counts as inactive or inconclusive.

Peroxisome proliferator-activated receptor gamma (Homo sapiens), sequence (P37231 whole entry, looked up): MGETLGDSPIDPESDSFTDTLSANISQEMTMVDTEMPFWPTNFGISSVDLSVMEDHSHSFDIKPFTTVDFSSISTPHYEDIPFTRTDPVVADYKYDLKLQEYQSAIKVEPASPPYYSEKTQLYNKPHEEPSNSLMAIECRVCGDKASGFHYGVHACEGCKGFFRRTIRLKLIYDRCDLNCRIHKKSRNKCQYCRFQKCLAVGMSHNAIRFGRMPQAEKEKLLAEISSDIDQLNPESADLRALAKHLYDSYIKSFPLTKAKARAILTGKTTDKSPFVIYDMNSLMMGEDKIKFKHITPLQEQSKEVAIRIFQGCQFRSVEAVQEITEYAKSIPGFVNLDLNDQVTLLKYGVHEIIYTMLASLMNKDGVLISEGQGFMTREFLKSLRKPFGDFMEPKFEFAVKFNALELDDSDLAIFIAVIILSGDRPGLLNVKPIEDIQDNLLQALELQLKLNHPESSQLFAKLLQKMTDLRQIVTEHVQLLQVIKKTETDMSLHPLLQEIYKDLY
Estrogen receptor (Homo sapiens), sequence (P03372 whole entry, looked up): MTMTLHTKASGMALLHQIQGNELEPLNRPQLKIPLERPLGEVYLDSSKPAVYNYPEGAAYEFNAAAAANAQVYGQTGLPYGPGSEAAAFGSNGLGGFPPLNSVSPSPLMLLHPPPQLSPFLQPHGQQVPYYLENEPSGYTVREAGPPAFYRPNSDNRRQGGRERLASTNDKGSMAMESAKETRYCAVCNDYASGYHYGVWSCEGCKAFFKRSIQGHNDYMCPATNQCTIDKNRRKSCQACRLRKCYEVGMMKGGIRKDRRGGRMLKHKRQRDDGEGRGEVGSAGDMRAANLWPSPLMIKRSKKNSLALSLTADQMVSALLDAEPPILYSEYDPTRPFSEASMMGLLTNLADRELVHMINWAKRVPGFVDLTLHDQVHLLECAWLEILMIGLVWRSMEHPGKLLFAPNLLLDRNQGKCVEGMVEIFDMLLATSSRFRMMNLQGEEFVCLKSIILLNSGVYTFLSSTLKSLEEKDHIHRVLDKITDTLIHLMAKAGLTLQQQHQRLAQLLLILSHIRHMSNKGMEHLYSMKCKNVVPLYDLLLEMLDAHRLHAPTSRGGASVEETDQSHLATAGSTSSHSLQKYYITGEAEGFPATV
Aryl hydrocarbon receptor (Homo sapiens), sequence (P35869 whole entry, looked up): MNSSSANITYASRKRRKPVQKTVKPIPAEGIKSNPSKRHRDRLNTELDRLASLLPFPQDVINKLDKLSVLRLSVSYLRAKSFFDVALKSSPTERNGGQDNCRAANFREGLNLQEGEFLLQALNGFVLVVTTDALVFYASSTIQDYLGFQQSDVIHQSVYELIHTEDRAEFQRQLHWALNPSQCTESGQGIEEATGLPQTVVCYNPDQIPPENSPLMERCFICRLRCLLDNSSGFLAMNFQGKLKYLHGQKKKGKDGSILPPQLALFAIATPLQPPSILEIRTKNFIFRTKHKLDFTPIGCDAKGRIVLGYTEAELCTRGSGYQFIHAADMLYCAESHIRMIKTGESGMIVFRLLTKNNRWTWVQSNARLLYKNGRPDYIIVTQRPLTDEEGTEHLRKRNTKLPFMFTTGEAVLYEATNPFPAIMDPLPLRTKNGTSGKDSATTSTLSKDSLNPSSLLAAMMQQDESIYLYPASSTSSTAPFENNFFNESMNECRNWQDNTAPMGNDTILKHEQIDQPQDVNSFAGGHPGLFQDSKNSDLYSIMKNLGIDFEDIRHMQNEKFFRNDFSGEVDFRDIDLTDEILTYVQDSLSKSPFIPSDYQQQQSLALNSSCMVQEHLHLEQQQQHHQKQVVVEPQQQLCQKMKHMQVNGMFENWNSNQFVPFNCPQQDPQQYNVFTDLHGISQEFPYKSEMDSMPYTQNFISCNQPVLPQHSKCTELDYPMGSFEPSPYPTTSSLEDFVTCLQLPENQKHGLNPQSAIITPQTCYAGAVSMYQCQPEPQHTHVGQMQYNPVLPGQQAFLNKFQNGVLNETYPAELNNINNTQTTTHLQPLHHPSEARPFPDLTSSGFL
Aromatase (Homo sapiens), sequence (P11511 whole entry, looked up): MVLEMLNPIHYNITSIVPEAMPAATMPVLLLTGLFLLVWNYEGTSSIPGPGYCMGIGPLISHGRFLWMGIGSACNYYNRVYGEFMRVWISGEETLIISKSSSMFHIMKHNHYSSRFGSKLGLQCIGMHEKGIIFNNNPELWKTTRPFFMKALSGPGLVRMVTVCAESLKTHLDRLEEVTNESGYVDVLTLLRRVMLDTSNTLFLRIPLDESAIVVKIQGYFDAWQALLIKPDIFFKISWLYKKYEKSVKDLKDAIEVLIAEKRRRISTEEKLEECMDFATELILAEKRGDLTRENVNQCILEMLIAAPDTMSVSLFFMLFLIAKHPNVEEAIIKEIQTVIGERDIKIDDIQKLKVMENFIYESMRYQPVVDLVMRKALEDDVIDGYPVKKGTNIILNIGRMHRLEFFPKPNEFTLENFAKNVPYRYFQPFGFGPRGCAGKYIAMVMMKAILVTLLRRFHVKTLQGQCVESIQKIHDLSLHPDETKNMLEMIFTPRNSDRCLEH

In the case of `CCCCC(=O)O`, the Potency result in [1], in assay [2], in [3], in [4], in assay [5] and in assay [7] was “inactive” in each case. Besides, the Potency result (in [8]; in the assay with Aromatase (Homo sapiens); in assay [9]; in [10]; in [11]; in assay [12]) was “inactive” in each case. Also, the Potency entry in assay [13], in assay [14], in assay [15], in assay [16] and in assay [17] was “inactive” throughout. Also, in assay [6], the Potency result was “inactive and 49.1 µM (active)”.
Turning to `OB(O)O`, the Potency entry in [1], in assay [2], in assay [3], in assay [4], in [5] and in [6] was “inactive” each time. Also, the Potency result (in assay [7]; in assay [8]; with Aromatase (Homo sapiens); in assay [9]; in assay [10]; in [11]) was “inactive” each time. Moreover, the Potency entry in assay [12], in [13], in [15], in assay [17] and in assay [18] was “inactive” throughout.
Turning to `CC(C)c1ccc(C(C)C)cc1`, the Potency result in assay [1], in assay [2], in assay [3], in assay [4], in assay [5] and in assay [6] was “inactive” throughout. In addition, the Potency entry (in assay [7]; in [8]; with Aromatase (Homo sapiens); in [9]; in [10]; in [11]) was “inactive” in each case. In addition, the Potency result in assay [12], in [13], in assay [14], in assay [19], in assay [15] and in assay [16] was “inactive” in each case. Besides, in assay [17], the Potency entry was “inactive”.
On to `Cc1cc(C)c(O)c(C)c1`, for which the Potency entry in assay [1], in assay [2], in assay [3], in assay [4], in assay [5] and in assay [6] was “inactive” throughout. Moreover, the Potency result (in assay [7]; in [8]; with Aromatase (Homo sapiens); in [9]; in assay [10]; in assay [11]) was “inactive” in each case. The Potency result in assay [12], in assay [13], in assay [14], in assay [15] and in assay [17] was “inactive” throughout.
Consider `CCc1cccc(O)c1`, for which the Potency entry in assay [1], in [2], in [3], in [4], in assay [5] and in [6] was “inactive” throughout. In addition, the Potency result (in assay [7]; in assay [8]; with Aromatase (Homo sapiens); in [9]; in assay [10]; in assay [11]) was “inactive” each time. The Potency entry in [12], in assay [13], in assay [14], in assay [19], in assay [15] and in assay [17] was “inactive” each time. The Potency entry in [18] is “inactive”.
As to `Cc1ccccc1C=O`, the Potency result in assay [1], in assay [2], in assay [3], in assay [4], in assay [5] and in [6] was “inactive” each time. Moreover, the Potency result (in assay [7]; in assay [8]; with Aromatase (Homo sapiens); in assay [9]; in [10]; in assay [11]) was “inactive” in each case. Moreover, the Potency entry in [12], in assay [13], in [14], in [15], in assay [16] and in [17] was “inactive” in each case.
For `O=C(Cl)c1ccc(C(=O)Cl)cc1`, the Potency result in assay [1], in assay [2], in assay [3], in assay [4], in assay [5] and in assay [6] was “inactive” each time. Besides, the Potency result (in [7]; in assay [8]; with Aromatase (Homo sapiens); in assay [9]; in assay [10]; in [11]) was “inactive” throughout. Also, the Potency result in [12], in assay [13], in assay [14], in [15], in assay [16] and in assay [17] was “inactive” each time.
Consider `CC(O)CNCC(C)O` (stereo not given), for which the Potency result in [1], in assay [2], in assay [3], in assay [4], in assay [5] and in assay [6] was “inactive” in each case. Also, the Potency entry (in [7]; in assay [8]; with Aromatase (Homo sapiens); in assay [9]; in [10]; in assay [11]) was “inactive” each time. Moreover, the Potency result in assay [12], in [13], in assay [14], in assay [15], in assay [16] and in [17] was “inactive” each time. Besides, the Potency entry in assay [18] was “inactive”.
